Screening data deposited in PubChem by National Center for Advancing Translational Sciences (NCATS).
EPAC2 antagonist – EPAC2 (human) antagonism. AID 720708. 360,000 tested, 0.18% active. Potency, µM (series often up to 114 µM), most hits filed as inhibitors. EPAC2 GEF exchange of Rap1B-BODIPY-GDP, fluorescence. Q8WZA2; further: nearly all actives have a fitted effect of over 45% in size
Target sequence (Q8WZA2 whole entry, looked up): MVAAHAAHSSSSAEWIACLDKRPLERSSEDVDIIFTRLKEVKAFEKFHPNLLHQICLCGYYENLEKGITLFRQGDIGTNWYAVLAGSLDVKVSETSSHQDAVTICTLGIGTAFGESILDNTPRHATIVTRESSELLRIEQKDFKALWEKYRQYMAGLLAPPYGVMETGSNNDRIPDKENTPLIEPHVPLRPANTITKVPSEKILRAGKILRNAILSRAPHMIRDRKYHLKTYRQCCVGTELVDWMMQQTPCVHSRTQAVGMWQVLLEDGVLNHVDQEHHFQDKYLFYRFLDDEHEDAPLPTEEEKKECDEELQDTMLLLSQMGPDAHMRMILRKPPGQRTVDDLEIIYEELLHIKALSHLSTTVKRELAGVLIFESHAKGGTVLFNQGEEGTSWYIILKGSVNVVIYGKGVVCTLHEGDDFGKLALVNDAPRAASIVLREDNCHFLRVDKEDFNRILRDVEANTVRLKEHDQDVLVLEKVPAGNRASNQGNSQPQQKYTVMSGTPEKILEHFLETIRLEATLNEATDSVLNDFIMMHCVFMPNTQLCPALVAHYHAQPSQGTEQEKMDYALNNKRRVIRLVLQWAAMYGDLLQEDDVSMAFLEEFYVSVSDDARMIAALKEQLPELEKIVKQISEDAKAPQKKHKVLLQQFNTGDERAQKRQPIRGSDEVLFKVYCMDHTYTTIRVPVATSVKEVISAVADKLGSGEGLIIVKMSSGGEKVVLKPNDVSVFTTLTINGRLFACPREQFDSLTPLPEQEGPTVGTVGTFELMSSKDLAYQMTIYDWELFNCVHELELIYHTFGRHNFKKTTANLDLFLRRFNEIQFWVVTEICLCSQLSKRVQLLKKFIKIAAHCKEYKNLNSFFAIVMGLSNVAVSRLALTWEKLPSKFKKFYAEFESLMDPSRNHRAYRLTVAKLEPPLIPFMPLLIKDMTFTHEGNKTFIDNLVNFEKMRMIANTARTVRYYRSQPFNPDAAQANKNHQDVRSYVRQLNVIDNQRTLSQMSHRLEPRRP
EPAC1 agonist – EPAC1 (human) agonism; 360,000 tested, 0.073% active; O95398; EPAC1 agonist qHTS, biochemical assay; response scale: 100% = response to 6.5 mM cAMP; Potency, µM (highest dose often 154 µM), actives largely listed as activators; further: nearly all actives have a fitted effect of over 60% in size
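Fluorescent GDP-exchange assay: 100 nM EPAC1 with 250 nM Rap1B preloaded with BODIPY-GDP and 50 uM GDP; compounds tested as concentration series, 5 min at room temperature, then read every 5 min for 30 min (ex 480/em 540 nm); normalized to 6.5 mM cAMP.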
EPAC2 agonist – EPAC2 (human) agonism. Q8WZA2. EPAC2 activation, biochemical qHTS; response scale: 100% = 6.5 mM cAMP response. Potency, µM (doses to about 154 µM), most hits filed as activators. 360,000 tested, 0.079% active. AID 720711; further: nearly all actives have a fitted effect of over 50% in size
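Compounds were added across a concentration range to EPAC2 (100 nM), RAP1B-BODIPY-GDP (250 nM) and GDP (50 uM). After 5 min at room temperature, fluorescence was recorded at 5-min intervals for 30 min.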
IL2 activator – activators of IL-2. IL-2 activation reporter assay, cell-based qHTS; stimulated with anti-CD3/CD4/CD28 beads; in transgenic mouse T cells. activation, % (series mostly up to about 46 µM). 360,000 tested, 0.065% active. AID 652025; in the data active means activation above about 50%; inconclusive means mostly about 30% to 49%
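Unstimulated transgenic mouse T cells, 750 per well, received compound and, after 60 minutes, anti-CD3/anti-CD4 bead plus anti-CD28 stimulation. EGFP and DsRed were quantified after 18 hours.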
EPAC1 antagonist – EPAC1 (human) antagonism. O95398. EPAC1 GEF assay, Rap1b-BODIPY-GDP exchange fluorescence. Potency, µM (series often up to 115 µM), hits mostly inhibitors. 360,000 tested, 0.14% active. AID 720709; further: nearly all actives have a fitted effect of over 50% in size
PKM2 activator – PKM2 (human) enzyme activation | P14618 | purified PKM2, Kinase-Glo ATP luminescence, activation; response scale: 0% is enzyme alone, no compound | Potency, µM (titrated, usually from 57.5 µM), usual class: activators | 260,000 tested, 0.34% active; further: nearly all actives have a fitted effect of over 55% in size
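hPK-M2, >95% pure; 0.1 mM ADP / 0.5 mM PEP final; imidazole pH7.2 buffer w/ 7 mM MgCl2, 50 mM KCl; 1 h RT; Kinase-Glo lum. Intermediate enzyme activity for dual inhibitor/activator qHTS.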
Of the large screens only hits and unclear results are named; the others gave an inactive call. An excerpt weighted towards active compounds, which were near 0.64% of everything screened. Unless noted, the call rests on the fitted dose curve; in most records, active means well fitted curve in the direction sought with a large enough effect; inconclusive means small, poorly fitted or top-dose-only effect, or another doubt; inactive means no such curve, though single readings can be large; an effect the other way counts as inactive or inconclusive.

O=C1C=CC(=O)N1c1ccc(Sc2ccc([N+](=O)[O-])cc2)cc1	PKM2 activator 32µM (no result: EPAC2 antagonist, EPAC1 agonist, EPAC2 agonist, IL2 activator, EPAC1 antagonist)
CSc1cccc(NC(=S)N(CCCN2CCCC(C)C2)Cc2cccs2)c1 (configuration not stated)	none
CC(=O)NC(c1cccs1)c1cc(Cl)c2ccccc2c1O (configuration not stated)	EPAC2 antagonist inconclusive (no result: PKM2 activator)
COc1ccc(C2c3ccc4ccccc4c3Oc3ncn(CCN(C)C)c(=N)c32)cc1 (configuration not stated)	none (no result: PKM2 activator)
CCCC1NC(=O)c2cccnc2-n2c1nc1ccc(C)cc1c2=O (configuration not stated)	none (no result: PKM2 activator)
O=C(Nc1cc(S(=O)(=O)N2CCCCC2)ccc1Cl)c1ccccc1NS(=O)(=O)c1ccc(F)cc1	EPAC1 antagonist 50µM
O=C1NC(=S)SC1=Cc1cc(Br)ccc1O	EPAC2 antagonist 79µM, EPAC1 antagonist 56µM (no result: PKM2 activator)
COc1cccc(CNC(=O)C2CCN(S(=O)(=O)c3ccccc3)CC2)c1	PKM2 activator 25µM
O=S1(=O)CC(N2CCCC2)CN1Cc1cn(Cc2ccccc2)nn1 (configuration not stated)	none (no result: PKM2 activator)
Cc1cc(C(=O)Nc2ccon2)c(C)o1	EPAC1 antagonist 50µM
COc1ccc(/C(C)=N/NC(=O)c2sccc2-n2cccc2)cc1	none
COCCn1c(N)c(Sc2ccc(C)cc2)c(=O)[nH]c1=O	none (no result: PKM2 activator)
N#Cc1ccc(NC(=S)NC(=O)C2CC2)cc1	none (no result: PKM2 activator)
O=C(N[C@H](Cc1ccc(Cl)cc1)C(=O)O)OCC1c2ccccc2-c2ccccc21	EPAC2 antagonist inconclusive, EPAC1 antagonist 50µM
CC1(C(=O)O)CCCN1C(=O)c1cc2ccccc2s1 (configuration not stated)	none (no result: PKM2 activator)
COCCn1c2nc(=O)n(-c3ccccc3)c(=O)c-2nc2ccccc21	EPAC1 agonist 89µM, EPAC2 agonist 89µM (no result: PKM2 activator)
Cc1cc(NC(=O)CSc2nnc(-c3ccoc3C)o2)no1	PKM2 activator 16µM
COc1cccc(CCc2nnc(CCC(=O)N3CCN(Cc4ccccn4)CC3)o2)c1	none
CCOc1cccc(CNn2cnnc2)c1OCc1ccccc1Cl	none
CCCCCCn1cc(CN2CC(N3CCN(CCN(C)C)CC3)CS2(=O)=O)nn1 (configuration not stated)	none (no result: PKM2 activator)
O=C1NC(=S)SC1=Cc1ccccc1Br	EPAC2 antagonist 40µM, EPAC1 antagonist 32µM (no result: PKM2 activator)
O=C(NCCCN1CCOCC1)c1cc(S(=O)(=O)N2CCCCC2)ccc1Cl	none (no result: PKM2 activator)
Cc1nn(C)c(C)c1N1C(=O)c2cccc3c(N)ccc(c23)C1=O	EPAC1 agonist 100µM, EPAC2 agonist 100µM
COc1cc2c(cc1OC)-c1cc3ccc(OC)c(OC)c3c[n+]1CC2	none (no result: PKM2 activator)
Cc1ccc(C(=O)NNC(=O)c2ccc(S(=O)(=O)N3CCCCC3)cc2)cc1	none (no result: PKM2 activator)
CCCCn1c(N)c(Sc2ccc(C)cc2)c(=O)[nH]c1=O	PKM2 activator 15.8µM
COc1ccc(CC(=O)NCC2CCCN(Cc3cc(OC)cc(OC)c3)C2)cc1 (configuration not stated)	none
COc1cc(NC(=O)c2cc3ccccc3o2)c(OC)cc1Br	EPAC2 agonist 10µM
Nc1nnc(CC(=O)N/N=C/c2cc([N+](=O)[O-])cc(Br)c2O)s1	EPAC1 antagonist 50µM
COc1cc(/C=C/C(=O)OCC(=O)Nc2ccc(C)cc2[N+](=O)[O-])ccc1O	PKM2 activator 17.8µM
CC(=O)Oc1ccc(S(=O)(=O)c2ccc(OC(C)=O)cc2)cc1	PKM2 activator 14.1µM
Cc1ccc(-c2cc(-c3ccc4c(c3)OCO4)c(C#N)c(N)n2)o1	PKM2 activator 10µM
CCC(=O)NC(c1cccs1)c1cc(Cl)c2ccccc2c1O (configuration not stated)	EPAC2 antagonist 79µM (no result: PKM2 activator)
O=C(COc1ccccc1C(=O)N/N=C\c1ccc(O)c(O)c1)N/N=C/c1ccc(O)c(O)c1	EPAC1 antagonist 10µM, PKM2 activator inconclusive
COc1cccc(CNC(=O)N2CCN(S(=O)(=O)c3ccc(Cl)cc3)CC2)c1	PKM2 activator 14µM
CCN(CC)C(=O)C(c1ccccc1)S(=O)(=O)N1CCOCC1 (configuration not stated)	none (no result: PKM2 activator)
CC(=O)NC(c1ccc(C)cc1)c1cc(Cl)c2cccnc2c1O (configuration not stated)	EPAC2 antagonist 40µM
O=c1[nH]nc(CNc2ccc(C(F)(F)F)cc2)c2ccccc12	none
COCCN1C(=O)c2ccccc2C1c1nc2ccccc2[nH]1 (configuration not stated)	none (no result: PKM2 activator)
CCCCCC(=O)N1C[C@H](n2cc(COC(=O)c3ccccc3)nn2)[C@@H](O)C[C@@H]1c1ccc(Cl)cc1	none (no result: PKM2 activator)
CC(NC(=O)Cn1cc(Br)c([N+](=O)[O-])n1)c1ccccc1 (configuration not stated)	none
CCOc1ccc2nc(NC3=NC(C)(C)C=C(C)N3)nc(C)c2c1	none
CCOc1ccc(N2C(=O)S/C(=C\c3cccn3C)C2=O)cc1	none
O=c1[nH]nc(CNc2ccc(O)cc2)c2ccccc12	EPAC1 antagonist 35µM
CC(=O)Nc1ccc(S(=O)(=O)c2ccc(C)cc2)cc1	PKM2 activator 14µM
CCOc1ccc(/C=C/C(=O)Nc2ccc(OC)cc2[N+](=O)[O-])cc1	IL2 activator 114
CN(CC(=O)Nc1cccc(F)c1)C(=O)c1csc2c1CCCC2	none (no result: PKM2 activator)
COC(=O)C1=C(C)N=c2s/c(=C/c3ccoc3)c(=O)n2C1c1ccccc1 (configuration not stated)	PKM2 activator 22µM
CCCCNc1ccc2c(c1)C1CC2CCN1C(=O)OCc1ccccc1 (configuration not stated)	none (no result: PKM2 activator)
Cn1c(=O)oc2cc(S(=O)(=O)Nc3ccc(O)cc3)ccc21	PKM2 activator 8.9µM
O=[N+]([O-])c1ccc(C=NNc2ccc(S(=O)(=O)O)cc2)cc1	EPAC2 antagonist 20µM (no result: PKM2 activator)
COc1ccccc1Cn1c(=O)oc2ccc(C)cc21	EPAC2 antagonist 28.2µM
O=C(O)c1ccccc1/C=N/NC(=O)c1cc(-c2ccco2)nc2ccccc12	EPAC1 antagonist inconclusive, PKM2 activator 25µM
CCCCn1c(SCn2nnc3ccccc3c2=O)nc2cc(S(N)(=O)=O)ccc21	none
CC(C)(C)OC(=O)[C@H](Cc1ccccc1)NC(=O)c1[nH]cnc1C(=O)Nc1ccccc1F	EPAC1 antagonist inconclusive (no result: PKM2 activator)
CCCCCOC(=O)Nc1ccc(S(=O)(=O)Nn2cnnc2)cc1	PKM2 activator 4.47µM
CC(CCC(C)C(C)(C)C)[C@@H]1CC[C@H]2C3C[C@H](OS(O)(=S)=S)[C@H]4C[C@H](OS(O)(=S)=S)[C@@H](OS(O)(=S)=S)C[C@]4(C)[C@H]3CC[C@]12C (some centres not stated) (tested in a mixture with another compound)	EPAC2 antagonist 20µM, EPAC1 antagonist 16µM (no result: PKM2 activator)
